# Source: article PMC4336329 (PLoS ONE, 2015)
# Hit rate of the full screen: of about 310,000 compounds, about 14,000 (4.5%) showed an effect of 50% or more. Effects have a minus sign here. For the sample, strong results were picked, then their nearest neighbours and some compounds at random.
# Biological target: human ether-à-go-go-related gene (hERG) potassium channel (human, UniProt Q12809)
# Test: primary screen, population patch clamp on CHO cells stably expressing hERG; higher = less effect of the substance
# 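Further: peak tail current of the secondary pulse compared with the same well before compound.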
# Chain of human ether-à-go-go-related gene (hERG) potassium channel (Q12809 whole entry, looked up): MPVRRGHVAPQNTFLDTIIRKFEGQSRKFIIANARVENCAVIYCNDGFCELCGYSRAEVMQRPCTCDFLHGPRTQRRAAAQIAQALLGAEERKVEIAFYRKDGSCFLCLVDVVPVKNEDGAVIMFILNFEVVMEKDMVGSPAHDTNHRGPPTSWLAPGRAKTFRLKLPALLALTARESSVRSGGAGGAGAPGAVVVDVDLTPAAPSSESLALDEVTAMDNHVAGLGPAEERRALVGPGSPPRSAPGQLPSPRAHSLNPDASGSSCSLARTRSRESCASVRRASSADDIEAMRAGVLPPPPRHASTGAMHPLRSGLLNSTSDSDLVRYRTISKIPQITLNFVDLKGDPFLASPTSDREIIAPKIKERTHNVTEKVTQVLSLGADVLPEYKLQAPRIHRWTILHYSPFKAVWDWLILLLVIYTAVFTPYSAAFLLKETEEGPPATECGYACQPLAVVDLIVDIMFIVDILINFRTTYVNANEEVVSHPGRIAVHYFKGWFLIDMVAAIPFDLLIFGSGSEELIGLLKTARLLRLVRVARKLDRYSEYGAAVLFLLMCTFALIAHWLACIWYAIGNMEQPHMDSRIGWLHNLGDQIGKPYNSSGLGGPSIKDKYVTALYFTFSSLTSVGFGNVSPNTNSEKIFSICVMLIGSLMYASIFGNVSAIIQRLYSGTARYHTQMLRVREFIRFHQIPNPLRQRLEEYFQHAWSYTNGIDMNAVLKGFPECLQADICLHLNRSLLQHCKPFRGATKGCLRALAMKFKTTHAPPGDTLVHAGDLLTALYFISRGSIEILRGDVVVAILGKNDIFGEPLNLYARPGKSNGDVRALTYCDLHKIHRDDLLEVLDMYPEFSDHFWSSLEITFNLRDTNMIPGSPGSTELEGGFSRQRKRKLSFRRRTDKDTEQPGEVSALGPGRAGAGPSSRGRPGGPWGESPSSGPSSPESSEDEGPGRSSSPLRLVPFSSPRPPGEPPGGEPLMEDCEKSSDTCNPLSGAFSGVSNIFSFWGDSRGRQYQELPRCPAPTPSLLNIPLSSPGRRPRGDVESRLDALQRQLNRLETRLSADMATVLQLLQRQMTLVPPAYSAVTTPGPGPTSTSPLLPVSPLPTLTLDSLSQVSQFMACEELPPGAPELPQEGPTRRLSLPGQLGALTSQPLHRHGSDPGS
row,Structure (SMILES),"hERG current change (%, negative = inhibition) at 10uM [%]"
1,Cn1c(=O)n(C)c2cc(NC(=O)COc3ccc(Cl)cc3)ccc21,-59.4
2,COc1ccccc1NC(=O)C[n+]1ccccc1C.[Cl-],15.3
3,CCCNC(=O)c1ccc(N2CCC3(CC2)CC(c2cccc(Br)c2)=NO3)c([N+](=O)[O-])c1,-14.2
4,CSCC(C)N1CCC(CO)(CCCc2ccccc2)CC1 (centres unmarked),-55.7
5,CC(C)Sc1cc(N2CCCC2)nc(-c2ccccc2)n1,-5.24
6,COc1ccc(-c2cc(O)cc(O)c2)cc1,-3.33
7,NC(=O)C1CCN(CC(=O)Nc2ccccc2C(=O)NC2CC2)CC1,1.42
8,O=C(CSc1nnc2ccccn12)NC(=O)NC1CCCC1,13.4
9,O=C(Cc1nnc(NC(=O)c2ccccc2)s1)N/N=C\c1ccc(O)c(O)c1,23.4
10,COc1ccccc1NC(=O)CN1CCC(n2c(C)nc3cc(F)ccc32)CC1,-72.2
11,N#Cc1ccc(C(c2nnnn2CCc2ccccc2)N2CCCCCC2)cc1 (centres unmarked),-26.3
12,C/C(=N\NC(=O)CCc1ccccc1)c1ccc(Br)cc1,11
13,CCn1c(=O)cc(OCC(=O)N2CCN(c3cccc(C(F)(F)F)c3)CC2)c2ccccc21,-48.2
14,Cc1ccc(S(=O)(=O)NC(C)c2ccccc2)cc1[N+](=O)[O-] (centres unmarked),9.16
15,C=CCc1ccc(OCCOCCOc2cccc3ccc(C)nc23)c(OC)c1.O=C(O)C(=O)O,-61.6
16,CCCCS(=O)(=O)N1CCC(C(=O)Oc2ccccc2OC)CC1,-9.14
17,Cn1c(SCCCC(=O)c2ccc(F)cc2)nnc1-c1ccncc1,-59.6
18,O=C(COc1ccccc1)Nc1cc2c3c(c1)CC(=O)N3CCC2,-36
19,CCOC(=O)N1CCC(=NNc2ccc(S(=O)(=O)N3CCOCC3)cc2[N+](=O)[O-])CC1,-61.3
20,Cc1ccc(C2=NN(CC(=O)NCCN(CC(C)C)CC(C)C)C(=O)CC2)cc1,-50.2
21,CCCCN(C)CCN1C(=O)C2C(C(=O)Nc3ccc(Cl)cc3)C3C=CC2(O3)C1C(=O)NC1CCCCC1 (centres unmarked),-70.2
22,CCOC(=O)c1cc(S(=O)(=O)N2CCc3ccccc32)cn1C,-0.504
23,O=C(O)c1cn(-c2ccccc2)nc1-c1ccc(F)cc1,23.6
24,C=CCOC(=O)C1=C(C)NC(=S)NC1/C=C/c1ccccc1 (centres unmarked),-4.63

row,Structure (SMILES),"hERG current change (%, negative = inhibition) at 10uM [%]"
1,O=C(CSc1nnc(CNc2ccc(F)cc2)o1)N1CCCc2ccccc21,2.24
2,Cc1cc(Cl)ccc1N(CC(=O)NCc1ccccc1)S(C)(=O)=O,-1.12
3,Cc1cc(C(=O)N2CCN(c3ccc([N+](=O)[O-])cc3)CC2)co1,-75.5
4,Cc1cc(C)nc(/N=C(\N)Nc2ccc(OCCC(C)C)cc2)n1,-71.8
5,CCCCNC(=S)Nc1ccc2nc3n(c(=O)c2c1)CCCCC3,-43.6
6,Cc1c(NS(=O)(=O)c2ccc(Cl)c(C(=O)OC(C)C(=O)N3CCOCC3)c2)c(=O)n(-c2ccccc2)n1C (centres unmarked),5.07
7,COc1ccc(OC)c(NC(=O)CSc2nnc(C)n2Cc2ccccc2)c1,-23.5
8,Cc1ccc(C(=O)N/C(=C/c2ccccc2)C(=O)NC(Cc2ccccc2)C(=O)O)cc1 (centres unmarked),8.07
9,CCOc1cc(C2Nc3ccccc3C(=O)N2c2ccccc2)ccc1O (centres unmarked),4.38
10,C=CCn1c(SCc2ccccc2)nc2c1c(=O)[nH]c(=O)n2C,-21.6
11,N=c1c(C(=O)NCC2CCCO2)cc2c(=O)n3ccccc3nc2n1Cc1ccco1 (centres unmarked),-78.7
12,CCc1nc(SCC(=O)Nc2cccc3ccccc23)[nH]c(=O)c1C,8.16
13,Cc1ccc(-c2csc(NC(=O)c3ccc4c(=O)n5c(nc4c3)CCCCC5)n2)cc1,-6.65
14,Cc1ccc(C(c2nnnn2CC2CCCO2)N2CCN(C)CC2)cc1.Cl (centres unmarked),-7.48
15,CCOC(=O)c1cccc(NC(=O)c2cc(C)nn2-c2ccccc2)c1,-50.5
16,Cc1ccc(Nc2cc(C)nc3nc(C)nn23)c(C)c1,9.08
17,CC1CC(C)CN(C(=O)c2ccc(-c3ccc([N+](=O)[O-])cc3)o2)C1 (centres unmarked),-69.1
18,CC(C)(C)n1nnnc1C(c1cccnc1)N1CCN(c2ccccc2)CC1 (centres unmarked),-8.19
19,Cl.Clc1ccc(CN2C3=NCCCN3c3ccccc32)c(Cl)c1,-66
20,COc1ccc(NC(=O)CN2CCN(c3ccc(Cl)cc3)CC2)c(OC)c1,-12.7
21,CC(c1nnc(SCC(=O)N2CC(=O)Nc3ccccc32)n1Cc1ccccc1)N(C)C (centres unmarked),5.73
22,Cc1nn(C)c(C)c1CCC(=O)N1CCCC(N2CCN(c3ccc(F)cc3)CC2)C1 (centres unmarked),-12.5
23,N#Cc1cccc(NC(=O)CCn2ccnc2)c1,2.87
24,COc1ccc(C)cc1S(=O)(=O)N1CCN(S(=O)(=O)c2cc(C(=O)O)ccc2C)CC1,3.86

row,Structure (SMILES),"hERG current change (%, negative = inhibition) at 10uM [%]"
1,O=C(OCCNc1ccc(C(F)(F)F)cc1[N+](=O)[O-])c1cc2ccccc2oc1=O,4.72
2,Cc1ccc2[nH]c3c(=O)n(CC(=O)N4CCN(C)CC4)ncc3c2c1,-1.46
3,CN1CCN(C2Cc3ccccc3Sc3cc(C(F)(F)F)ccc32)CC1.O=C(O)/C=C\C(=O)O (centres unmarked),-70.2
4,CC1CCN(C(=S)Nc2ccc(SC(F)F)cc2)CC1,-33
5,Nc1ccc(NC(=O)c2ccccc2)c2c1C(=O)c1ccccc1C2=O,2.65
6,CCN1CC(CN(C)Cc2cn(-c3cccc(C)c3)nc2-c2cccc(F)c2)CC1=O (centres unmarked),-31.7
7,O=C(c1cccnc1)N1CCN(S(=O)(=O)c2ccc3ccccc3c2)CC1,-34.9
8,CCSc1nsc(SCC)c1C(N)=O,7.66
9,O=c1c(Cl)c(Nc2cccc(Cl)c2)cnn1-c1nc2ccccc2s1,-2.51
10,N#Cc1cccc(C(c2nnnn2C2CCCC2)N2CCC(Cc3ccccc3)CC2)c1 (centres unmarked),8.5
11,CN(c1ccccc1)S(=O)(=O)c1cccc(C(=O)NCc2ccccc2CN2CCCC2)c1,-74.6
12,Cc1cccc(CN2CCN(Cc3ccc(Cl)cc3)CC2)c1.O=C(O)C(=O)O,-40
13,CCOC(=O)C1=C(C)N(C)C(=O)NC1c1ccccc1OC (centres unmarked),-12.1
14,COc1cc2ncnc(NCc3ccc(F)cc3)c2cc1OC,-52.5
15,Cc1ccccc1CN1CCN(CC(=O)NCCCN2CCN(c3ccc(F)cc3)CC2)C1=O,-71.2
16,Cc1c(C(=O)Oc2cccc3cccnc23)oc2ccccc12,-4.01
17,Cc1cccc2c1N(N=O)CCC2,-2.33
18,Cc1nnsc1C(=O)Nc1ccccc1,18.2
19,O=C(c1ccccc1F)N1CCN(c2ccccn2)CC1,4.54
20,COc1ccc(CCN2CCCC(CN(C)C(=O)c3ccoc3C)C2)cc1 (centres unmarked),13.4
21,O=C(Cc1ccccc1)NNC(=O)c1ccccc1C(=O)O,-5.66
22,Cc1ccc(S(=O)(=O)CCC(=O)OCC(=O)c2c[nH]c3ccccc23)cc1,-8.93
23,COc1ccc(/C=N/NC(=O)CCN2CCN(c3ccccc3)CC2)c(OC)c1OC,-3.73
24,O=C(O)C12C[C@H]3C[C@@H](C1)CC(n1ncc(N4CCN(c5ccccc5)CC4)c(Cl)c1=O)(C3)C2,9.94

row,Structure (SMILES),"hERG current change (%, negative = inhibition) at 10uM [%]"
1,Cc1nc2ccccc2c2oc(C(=O)N3CCC(C)CC3)cc12,-30.5
2,O=C(c1ccc(C#Cc2ccccc2)o1)N1CCN(c2ccccn2)CC1,-6.76
3,Cc1ccc2[nH]c(O)c(N=NC(=O)C3CC3c3ccccc3)c2c1Br (centres unmarked),-55.7
4,O=C(c1ccc([N+](=O)[O-])cc1[N+](=O)[O-])N1CCCC1,5.62
5,Cc1c(C=C2C(=O)N(C)C(=S)N(C)C2=O)c2ccccc2n1CC(=O)NCC1CCCO1 (centres unmarked),4.95
6,O=C(Nc1ccccc1)c1cc([N+](=O)[O-])ccc1N1CCNCC1,-37.8
7,CCN1CCN(CC(=O)Nc2ccc(N(C)C)cc2)CC1.O=C(O)C(=O)O,-2.52
8,Cc1cccc(NC(=S)NC2CCCC2)c1,0.919
9,CN(C(=O)CS(=O)(=O)c1cn(CC(=O)N2CCOCC2)c2ccccc12)c1ccccc1,0.304
10,CC(C)CN(C(=O)COC(=O)Cc1ccc(Cl)cc1)c1c(N)n(Cc2ccccc2)c(=O)[nH]c1=O,5.02
11,O=C(Nc1ccccc1N1CCN(c2ccccc2)CC1)c1cccc(F)c1,-8.05
12,COc1ccc(/C=N/NC(=O)c2ccc(OC)c(OC)c2)cc1COc1c(F)c(F)c(F)c(F)c1F,5.91
13,CCCCCSc1cc(OC)c(CCN)cc1OC.O=C(O)/C=C\C(=O)O,-35.9
14,Cc1c(C(=O)NCc2ccco2)oc2ccccc12,-6.97
15,O=C(NCc1cccs1)C1CCN(S(=O)(=O)c2ccccc2F)CC1,10.4
16,COc1ccc(/C=C2\SC(=S)N(Cc3cccnc3)C2=O)cc1C,-3.04
17,O=C(c1ccc(O)cc1)c1ccc(C(=O)O)c(C(=O)O)c1,23.2
18,Cc1cccc(NC(=S)N(CCN(C)C)Cc2cccs2)c1,-25.8
19,Cc1cc(Nc2ccc(F)c(Cl)c2)n2nc(C)nc2n1,-18
20,Cn1c(SCC(=O)N/N=C/c2cc([N+](=O)[O-])ccc2O)nnc1-c1ccccc1,10.5
21,O=C(OCC(=O)N1CCN(C(=O)c2ccco2)CC1)c1ccccc1,10.4
22,O=[N+]([O-])c1cccn2cc(-c3ccc(Br)cc3)nc12,-2.94
23,O=C(COc1ccc(-n2ccnc2)cc1)Nc1cccc(F)c1,-54.6
